Source: PubChem BioAssay (National Center for Advancing Translational Sciences (NCATS))
Sampled rows, rich in hits. Any-hit rate of the full collection: about 19%.
HT1080 IDH1KD tx: kills HT-1080 cells with IDH1 knockdown; HT-1080 IDH1 knockdown viability, ATP luminescence, 48 h; Potency, µM (highest dose often 46.1 µM), for inactives: at the top dose activity, negative = toxicity, hits mostly cytotoxic; 360,000 tested, 2% active; AID 686971;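 note: potency is the fitted concentration of half-maximal effect; 0% = DMSO wells and -100% = cell-free medium wells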
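Knockdown cells (IDH1KD HT-1080) received compounds 2 h after plating at 750 cells/well and were kept 48 h at 37 °C in 5% FBS RPMI. A CellTiter-Glo luminescence read gave % activity for curve fitting.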
IL-1B inflam inh: inflammasome signaling inhibition, IL-1 beta readout | 360,000 tested, 4.7% active | activity change, % at 57.5 µM | THP-1 LPS/ATP IL-1B secretion, AlphaLISA, 16 h; hits give low values | AID 743279; in the data active = activity change below about -50%; inconclusive = mostly about -30% to -49%
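THP-1 cells pretreated 1 hr with compounds (up to 57.5 uM final), then stimulated with LPS (250 ng/mL final) plus ATP (1.25 mM final); secreted IL-1B measured by AlphaLISA after 16 hr, decreased signal indicating inhibition.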
HT1080-NT tox: kills 2HG-producing HT-1080-NT fibrosarcoma cells; HT-1080-NT fibrosarcoma viability, CellTiter-Glo ATP luminescence, 48 h; Potency, µM (top dose mostly 46.1 µM), without a hit: at the highest dose activity, negative = less viability, most hits filed as cytotoxic; 360,000 tested, 1.6% active;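 note: NT is the 2HG producing partner of a matched IDH1 knockdown line; potency is the fitted concentration of half-maximal effect; 0% = DMSO-treated cells and -100% = media-only wells without cells; nearly all actives have a fitted effect of over 55% in size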
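HT-1080-NT fibrosarcoma cells (2HG-overproducing), 750 cells/well in RPMI with 5% FBS, dosed after 2 h and incubated 48 h at 37C. CellTiter-Glo luminescence normalized to DMSO and no-cell wells; concentration-response curves fitted and classed.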
TDP1 cell noCPT: qHTS for Inhibitors of human tyrosyl-DNA phosphodiesterase 1 (TDP1): qHTS in cells in absence of CPT | Potency, µM (titrated, usually from 46.2 µM), for the others: at the top dose activity change, negative = growth inhibition, most hits filed as inhibitors | DT40 Tdp1-/- hTDP1 cells, no CPT, ATP luminescence, 48 h | 420,000 tested, 15% active; note: potency is the fitted concentration of half-maximal effect; nearly all actives have a fitted effect of over 55% in size
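No-CPT arm: Tdp1-/-;hTDP1 DT40 cells (400/well) plus compounds, incubated ≥48 hr at 37 °C. Readout CellTiter-Glo luminescence.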
DT40 TDP1 CPT: DT40-hTDP1 cell growth loss with CPT | chicken DT40 Tdp1-/-;hTDP1 cells + 20 nM CPT, ATP luminescence, 48 h | Potency, µM (highest dose often 46.2 µM), for the others: top-dose activity change, negative = growth inhibition, most hits filed as inhibitors | 420,000 tested, 12% active; note: potency is the fitted concentration of half-maximal effect; nearly all actives have a fitted effect of over 55% in size
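Chicken DT40 Tdp1-/- cells complemented with human TDP1, 400 cells/well, exposed to compounds plus 20 nM camptothecin for at least 48 h at 37 C; viability read as ATP content by CellTiter-Glo luminescence.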
Numbers without * were called inactive; u = inconclusive; x = not tested or not shown; [ ] = another dose, or the depositor's remark. Unless noted, calls come from the whole dose curve; as a rule, active = well fitted curve in the direction sought with a large enough effect; inconclusive = small, poorly fitted or top-dose-only effect, or another doubt; inactive = no such curve, though single readings can be large; an effect the other way counts as inactive or inconclusive. Unless noted, % is set by controls: 0 for no effect and ±100 for the full control effect.

SMILES | HT1080 IDH1KD tx | IL-1B inflam inh | HT1080-NT tox | TDP1 cell noCPT | DT40 TDP1 CPT
COc1ccc(-c2n[nH]c(C)c2-c2cscn2)c(O)c1 | -2% | -7 | 2% | 22% | -6%
C#CCOC(=O)c1ccc(-n2cncn2)nc1 | 9% | -4 | 10% | 22% | -8%
Cc1ccc(/C=C/c2onc(C)c2S(=O)(=O)N2CCC(C(=O)N3CCN(c4ccccc4F)CC3)CC2)cc1 | x | x | x | 2.6µM* | 21µM*
CCN(CC(=O)NCCc1ccc(S(N)(=O)=O)cc1)Cc1nc2ccccc2c(=O)[nH]1 | 0% | 15 | 8% | u | 21µM*
Cc1cccc(NC(=O)c2ccccc2SCc2ccc(F)cc2)n1 | 8% | 16 | -6% | 15µM* | u
O=C(CSc1nnnn1-c1ccccc1)NC(=O)Cc1ccccc1 | 0% | 8 | 3%[9.24 µM] | 6% | 1%
CC(=O)Nc1ccc(S(=O)(=O)N2CCN(c3ccc([N+](=O)[O-])cc3)CC2)cc1 | -11% | 7 | -12% | 21µM* | 23µM*
C=CCOC(=O)C1=C[C@@H](c2csc3ccccc23)C[C@@H](OCc2ccc(CO)cc2)O1 | -28% | 3 | -2% | u | u
CCOCCCNC(=O)C1CCN(S(=O)(=O)c2c(C)noc2/C=C\c2ccc(OC)cc2)CC1 | 3% | 22 | 0% | 1% | -11%
O=C(c1ccc2oc(CCCc3ccccc3)nc2c1)N1CCCC1 | 9% | -4 | 8% | u | 16µM*
FC(F)(F)c1ccc(C2=Nc3ccccc3NC(c3cccs3)=N2)cc1 | x | x | x | u | -16%
CN(C)c1ccc(C=c2c3cc([N+](=O)[O-])ccc3n3c2cc(-c2ccccc2)[n+]3C)cc1 | 10µM* | -115* | u | 2.6µM* | 2.9µM*
O=C1OC(/C(=C\Nc2cc(Cl)ccc2O)[N+](=O)[O-])c2ccccc21 (configuration not stated) | u | -170* | u | u | 9%
COc1ccccc1-c1cc(C(=O)NCCc2ccccc2)no1 | u | 14 | -23% | 15µM* | 13µM*
COc1ccc(-c2nnc(SCc3cc(=O)c4cc(C)cc(C)c4[nH]3)n2C)cc1 | x | x | x | 18µM* | 23µM*
CCNc1ncc2nc(CCc3ccccc3)c(=O)n(C)c2n1 | x | x | x | -30% | -3%
CCn1c(C)c(C)c2cc(C(=O)NCCc3ccco3)ccc21 | 0% | u | 4% | -2% | -13%
Cc1cccc(NC2=NC(=S)N(c3ccc(C(=O)O)cc3)C23CCCCC3)c1 | -2% | 26 | 1% | 6% | u
COCCNC(=O)c1cccc(OC2CCN(Cc3ccc(Cl)c(F)c3)CC2)c1 | -12% | -53* | -24% | u | u
Cn1c(C(=O)N2CCCC(C(=O)NCCCc3ccccc3)C2)cc2sccc21 (configuration not stated) | -17% | -10 | -22% | 10µM* | 18µM*
O=[N+]([O-])c1ccc2c(c1)[nH]c(=S)n2-c1ccccc1 | -12% | 11 | -21% | -14% | -29%
O=C(Nc1ccc(Cl)cc1)Nc1ccc(N2CCOCC2)cc1 | -9% | 111 | -1% | 18µM* | u
CCN(CC)c1sc(S(=O)(=O)c2ccccc2)nc1S(=O)(=O)c1ccc(C)cc1 | x | x | x | 15µM* | u
Cc1ccsc1/C=C/C1=Cc2c(sc(NC(=O)CSc3n[nH]c(N)n3)c2C#N)C(C)(C)C1 | 13µM* | -63* | 22µM* | 15µM* | 23µM*
CCc1ccc(NC(=O)CSC2=Nc3ccccc3C3=NC(CC(=O)NCc4ccccc4)C(=O)N23)cc1 (configuration not stated) | x | x | x | 0% | -8%
SMILES | HT1080 IDH1KD tx | IL-1B inflam inh | HT1080-NT tox | TDP1 cell noCPT | DT40 TDP1 CPT
C/C(Cn1nnc([N+](=O)[O-])n1)=N\NC(=O)c1ccc(O)cc1 | -9% | 41 | u | 13µM* | 15µM*
COc1ccc(Cl)cc1-c1cc(C(=O)NCc2cccc(C(F)(F)F)c2)[nH]n1 | u | -7 | u | u | 7.3µM*
Cc1ccc(-n2ncc(C(=O)N3CCc4ccccc4C3)c2C2CCN(C(=O)OC(C)(C)C)CC2)cc1C | x | x | x | u | 10µM*
COC(=O)CCCCC1SCC2NC(=O)NC21O (configuration not stated) | 15% | -113* | 6% | -27% | -1%
CCOC(=O)c1sc(NC(=O)c2ccco2)c(C#N)c1C | -1% | 11 | -8% | -25% | -9%
CCN1C(=O)C2(C(C(=O)c3cc4ccccc4o3)=C(O)C(=O)N2CCCN(C)C)c2ccccc21 (configuration not stated) | 0% | -16 | -1% | -10% | -1%
CC(C)(C)n1ncc2c(=O)n(CC(=O)c3ccc(Cl)cc3)cnc21 | 0% | -9 | -11% | 23µM* | 23µM*
COc1cc(C2c3c([nH]c(=O)[nH]c3=O)Nc3ccc4ccccc4c32)cc(OC)c1OC (configuration not stated) | -26% | -92* | u | -22% | 0%
Cc1cc(N2CCN(C(=O)c3ccoc3)CC2)n2nc(-c3ccccc3)cc2n1 | -2% | -10 | -5% | 18µM* | u
Nc1cnn(Cc2ccc(F)cc2)c1 | -1% | 15 | -27% | 14% | 8%
O=[N+]([O-])c1cccc(-c2nnc(-c3ccccc3)o2)c1 | 27% | 3 | 20% | -35% | -2%
O=C(Nc1ccc(C2SCCS2)cc1)c1ccccc1 | -15% | -2 | -1% | -21% | -6%
O=C(NCCNC(=O)c1ccccc1F)c1ccccn1 | 15% | -1 | 4% | -5% | -11%
CC(=O)c1c[nH]c(C(=O)NCC2CCCO2)c1 (configuration not stated) | 0% | -6 | 0% | -4% | -2%
COc1cccc(CN(C)C[C@H]2OCc3cnnn3CCCC(=O)N([C@H](C)CO)C[C@@H]2C)c1 | 0% | 21 | 3% | 4% | 12%
Cc1cccc(CSc2ncc(Cl)c(C(=O)Nc3nc4ccc(F)cc4s3)n2)c1 | x | x | x | -27% | -29%
Cc1cccc(N2CCN(C(=O)c3noc4c3CCCCC4)CC2)c1C | x | x | x | -51% | u
COc1ccc(/C=C2\SC(=S)N(N3CCOCC3)C2=O)c(OC)c1 | 12% | 0 | 7% | 16µM* | -24%
Cc1ccc(NC(=O)CN2C(=O)NC3(CCCC3)C2=O)c(Cl)c1 | 8% | -3 | 18% | -20% | u
COc1ccc(NC(=O)N2CCN(S(C)(=O)=O)CC2)cc1OC | -2% | 16 | -5% | -9% | -4%
O=S(=O)(NCCCCCNS(=O)(=O)c1ccccc1)c1ccccc1 | -10% | -19 | -18% | 26µM* | u
CS(=O)(=O)c1ccc(Cl)c(NC(=O)COC(=O)CNC(=O)c2ccc3ccccc3c2)c1 | 0% | -5 | -1% | -7% | u
COc1cc(CNC(=O)Nc2nc(C(N)CCc3ccccc3)cs2)cc(OC)c1OC (configuration not stated) | u | -54* | u | u | u
Cc1ccc(Cl)cc1NC(=O)NCCN1CCCCC1 | -1% | -10 | -2% | -16% | 25%
